Measurements: the supplement of paper PMC8728848
About 410 targets per protein were measured; listed, in parts, are those with the strongest signals and a random draw of the rest.

Key:
Experiment in all cases: glycan array binding signal (z-score within array); higher = stronger binding
Conditions in all cases: glycan notation: IUPAC condensed, linker removed
[1] = molecular target: GalNAc(b1-3)Gal(a1-4)Gal(b1-4)GlcNAc
In short: (§1)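 From the Consortium for Functional Glycomics database, 3228 arrays were curated, keeping only those whose protein sequence was available. Binding is given as a within-array Z-score averaged across arrays sharing a protein sequence and across linkers. Negative Z-scores can be read as non-binding.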

[2] = molecular target: GalNAc(b1-3)Gal(a1-4)Gal(b1-4)GlcNAc(b1-3)Gal(b1-4)Glc
In short: as §1

GalNAc6S(b1-4)GlcNAc = molecular target: GalNAc6S(b1-4)GlcNAc
In short: as §1

[3] = molecular target: GlcNAc(a1-4)Gal(b1-4)GlcNAc
In short: as §1

[4] = molecular target: GlcNAc(b1-2)[GlcNAc(b1-4)]Man(a1-3)[GlcNAc(b1-4)][GlcNAc(b1-2)Man(a1-6)]Man(b1-4)GlcNAc(b1-4)GlcNAc
In short: as §1

[5] = molecular target: GlcNAc(b1-3)Gal(b1-4)GlcNAc(b1-3)Gal(b1-4)GlcNAc(b1-2)[GlcNAc(b1-3)Gal(b1-4)GlcNAc(b1-3)Gal(b1-4)GlcNAc(b1-6)]Man(a1-6)[GlcNAc(b1-3)Gal(b1-4)GlcNAc(b1-3)Gal(b1-4)GlcNAc(b1-2)Man(a1-3)]Man(b1-4)GlcNAc(b1-4)[Fuc(a1-6)]GlcNAc
In short: as §1

[6] = molecular target: GlcNAc(b1-3)Gal(b1-4)GlcNAc(b1-3)Gal(b1-4)GlcNAc(b1-3)Gal(b1-4)GlcNAc(b1-2)Man(a1-3)[GlcNAc(b1-3)Gal(b1-4)GlcNAc(b1-3)Gal(b1-4)GlcNAc(b1-3)Gal(b1-4)GlcNAc(b1-2)Man(a1-6)]Man(b1-4)GlcNAc(b1-4)[Fuc(a1-6)]GlcNAc
In short: as §1

[7] = molecular target: GlcNAc(b1-3)Gal(b1-4)GlcNAc(b1-3)Gal(b1-4)GlcNAc(b1-3)Gal(b1-4)GlcNAc(b1-3)Gal(b1-4)GlcNAc(b1-2)Man(a1-3)[GlcNAc(b1-3)Gal(b1-4)GlcNAc(b1-3)Gal(b1-4)GlcNAc(b1-3)Gal(b1-4)GlcNAc(b1-3)Gal(b1-4)GlcNAc(b1-2)Man(a1-6)]Man(b1-4)GlcNAc(b1-4)[Fuc(a1-6)]GlcNAc
In short: as §1

[8] = molecular target: GlcNAc(b1-3)Gal(b1-4)GlcNAc(b1-6)[Gal(b1-3)]GalNAc
In short: as §1

GlcNAc(b1-3)GalNAc = molecular target: GlcNAc(b1-3)GalNAc
In short: as §1

GlcNAc(b1-6)GalNAc = molecular target: GlcNAc(b1-6)GalNAc
In short: as §1

Kdn(a2-3)Gal(b1-4)GlcNAc = molecular target: Kdn(a2-3)Gal(b1-4)GlcNAc
In short: as §1

[9] = molecular target: Man(a1-2)Man(a1-3)[Man(a1-2)Man(a1-6)]Man
In short: as §1

[10] = molecular target: Neu5Ac(a2-3)Gal(b1-3)GalNAc(b1-4)[Neu5Ac(a2-8)Neu5Ac(a2-3)]Gal(b1-4)Glc
In short: as §1

[11] = molecular target: Neu5Ac(a2-3)Gal(b1-3)GlcNAc(b1-6)GalNAc
In short: as §1

[12] = molecular target: Neu5Ac(a2-3)Gal(b1-4)GlcNAc(b1-3)Gal(b1-4)GlcNAc(b1-2)Man(a1-3)[Neu5Ac(a2-3)Gal(b1-4)GlcNAc(b1-3)Gal(b1-4)GlcNAc(b1-2)Man(a1-6)]Man(b1-4)GlcNAc(b1-4)GlcNAc
In short: as §1

[13] = molecular target: Neu5Ac(a2-3)Gal(b1-4)GlcNAc(b1-3)Gal(b1-4)GlcNAc(b1-6)[Gal(b1-3)]GalNAc
In short: as §1

[14] = molecular target: Neu5Ac(a2-3)Gal(b1-4)GlcNAc(b1-6)GalNAc
In short: as §1

[15] = molecular target: Neu5Ac(a2-3)Gal(b1-4)GlcNAc(b1-6)[Gal(b1-3)]GalNAc
In short: as §1

[16] = molecular target: Neu5Ac(a2-3)Gal(b1-4)[Fuc(a1-3)]GlcNAc6S
In short: as §1

Neu5Ac(a2-3)GalNAc = molecular target: Neu5Ac(a2-3)GalNAc
In short: as §1

[17] = molecular target: Neu5Ac(a2-6)Gal(b1-4)GlcNAc(b1-2)Man
In short: as §1

[18] = molecular target: Neu5Ac(a2-6)Gal(b1-4)GlcNAc(b1-2)Man(a1-3)[GlcNAc(b1-2)Man(a1-6)]Man(b1-4)GlcNAc(b1-4)GlcNAc
In short: as §1

[19] = molecular target: Neu5Ac(a2-6)Gal(b1-4)GlcNAc(b1-2)Man(a1-6)[GlcNAc(b1-2)Man(a1-3)]Man(b1-4)GlcNAc(b1-4)GlcNAc
In short: as §1

[20] = molecular target: Neu5Ac(a2-8)Neu5Ac(a2-3)[Gal(b1-3)GalNAc(b1-4)]Gal(b1-4)Glc
In short: as §1

[21] = molecular target: Neu5Gc(a2-3)Gal(b1-3)GlcNAc
In short: as §1

[22] = molecular target: Neu5Gc(a2-8)Neu5Gc(a2-3)Gal(b1-4)GlcNAc
In short: as §1

[23] = molecular target: Neu5Gc(a2-8)Neu5Gc(a2-6)Gal(b1-4)GlcNAc
In short: as §1

B1: DC-ASGPR L+GEE (Homo sapiens) (protein)
chain: MTRTYENFQYLENKVKVQGFKNGPLPLQSLLQRLRSGPCHLLLSLGLGLLLLVIICVVGFQNSKFQRDLVTLRTDFSNFTSNTVAEIQALTSQGSSLEETIASLKAEVEGFKQERQAGVSELQEHTTQKAHLGHCPHCPSVCVPVHSEMLLRVQQLVQDLKKLTCQVATLNNNGEEASTEGTCCPVNWVEHQDSCYWFSHSGMSWAEAEKYCQLKNAHLVVINSREEQNFVQKYLGSAYTWMGLSDPEGAWKWVDGTDYATGFQNWKPGQPDDWQGHGLGGGEDCAHFHPDGRWNDDVCQRPYHWVCEAGLGQTSQESH
glycan array binding signal (z-score) [1]: 4.33
glycan array binding signal (z-score) [2]: 4.06
glycan array binding signal (z-score) (GalNAc6S(b1-4)GlcNAc): 1.11
glycan array binding signal (z-score) [3]: -0.367
glycan array binding signal (z-score) [4]: -0.37
glycan array binding signal (z-score) [5]: 0.194
glycan array binding signal (z-score) [6]: -0.283
glycan array binding signal (z-score) [7]: 0.512
glycan array binding signal (z-score) [8]: -0.411
glycan array binding signal (z-score) (GlcNAc(b1-3)GalNAc): -0.439
glycan array binding signal (z-score) (GlcNAc(b1-6)GalNAc): 3.71
glycan array binding signal (z-score) (Kdn(a2-3)Gal(b1-4)GlcNAc): -0.074
glycan array binding signal (z-score) [9]: -0.348
glycan array binding signal (z-score) [10]: -0.319
glycan array binding signal (z-score) [11]: 6.64
glycan array binding signal (z-score) [12]: -0.164
glycan array binding signal (z-score) [13]: -0.553
glycan array binding signal (z-score) [14]: 3
glycan array binding signal (z-score) [15]: -0.019
glycan array binding signal (z-score) [16]: -0.418
glycan array binding signal (z-score) (Neu5Ac(a2-3)GalNAc): -0.223
glycan array binding signal (z-score) [17]: 0.432
glycan array binding signal (z-score) [18]: -0.362
glycan array binding signal (z-score) [19]: -0.328
glycan array binding signal (z-score) [20]: 0.544
glycan array binding signal (z-score) [21]: -0.017
glycan array binding signal (z-score) [22]: -0.146
glycan array binding signal (z-score) [23]: -0.204
